# Results taken from PubChem BioAssay AID504892 (The Scripps Research Institute Molecular Screening Center, 2011).
# Values without a mark were called inactive. Activity calls are given as the source filed them. The rule behind the calls is not given here.
# Biological target: sn-1-specific diacylglycerol lipase ABHD11 (Homo sapiens) (UniProt Q8NFV4)
# Assay: ABHD11 inhibitors, late-stage follow-up, gel-based ABPP, fluorescence, human isoform (AID 504892)
# Conditions: human ABHD11 proteome; at 20 µM (top of the series) unless noted
# sn-1-specific diacylglycerol lipase ABHD11 (Homo sapiens), sequence (Q8NFV4 whole entry, looked up, canonical isoform): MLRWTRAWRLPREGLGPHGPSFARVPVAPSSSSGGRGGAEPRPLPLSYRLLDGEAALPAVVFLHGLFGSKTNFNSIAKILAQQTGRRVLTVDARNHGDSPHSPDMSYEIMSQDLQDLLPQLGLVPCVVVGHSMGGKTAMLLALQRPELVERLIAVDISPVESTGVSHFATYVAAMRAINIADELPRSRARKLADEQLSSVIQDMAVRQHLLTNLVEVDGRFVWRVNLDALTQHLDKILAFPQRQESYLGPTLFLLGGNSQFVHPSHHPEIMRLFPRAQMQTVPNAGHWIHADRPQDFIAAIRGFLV
row,SMILES,inhibition
1,CCC1CCCCN1C(=O)Oc1ccc([N+](=O)[O-])cc1 (configuration not stated),0%
2,CCC1CCCCN1C(=O)n1ncc(C(O)(c2ccccc2)c2ccccc2)n1 (configuration not stated),100% [at 0.15 µM] (active)
